Source: PubChem BioAssay (EPA / NIEHS)
Where “and” joins values, the source holds several entries; their conditions need not be identical. Equal values may be shown once. The source holds several records for some structures; these can differ, active in one and inactive in another. Calls of active or inactive are those of the source. How the source made its calls: active means hit-call score of the fitted dose curve at least 0.9, where 1 is the maximum; inactive means score below 0.9.

Experiment: ATG_EGR_CIS: Attagene CIS-FACTORIAL HepG2 Assay for human Early Growth Response 1 (EGR1) (AID 2282938)
Conditions: HepG2 Attagene CIS-FACTORIAL EGR reporter mRNA; actives raise or lower the signal
Description: ATG_CIS is a cell-based, multiplexed-readout assay that uses HepG2, a human liver cell line, with measurements taken at 24 hours after chemical dosing in a 24-well plate.ATG_EGR_CIS is one of 52 assay component(s) measured or calculated from the ATG_CIS assay. It is designed to make measurements of mRNA induction, a form of inducible reporter, as detected with fluorescence intensity signals by Reverse transcription polymerase chain reaction (RT-PCR) and Capillary electrophoresis technology.Data from the assay component ATG_EGR_CIS was analyzed into 1 assay endpoint. This assay endpoint, ATG_EGR_CIS, was analyzed with bidirectional fitting relative to DMSO as the negative control and baseline of activity. Using a type of inducible reporter, measures of mRNA for gain or loss-of-signal activity can be used to understand the reporter gene at the transcription factor-level as they relate to the gene EGR1. Furthermore, this assay endpoint can be referred to as a primary readout, because this assay has produced multiple assay endpoints where this one serves a reporter gene function. To generalize the intended target to other relatable targets, this assay endpoint is annotated to the dna binding intended target family, where the subfamily is zinc finger.
Human liver HepG2 cells are transiently transfected with multiple reporter transcription units (MRTUs) in 6-well plates using FuGene 6 reagent (Roche; 3 ml FuGene/1 mg DNA). The MRTU constructs are regulated by a cis-regulating element (promoter). […] A major difference between the CIS and TRANS system is that in CIS activities of endogenous TFs are measured, whereas the TRANS assay evaluates changes in activities of exogenous, chimeric NR-Gal4 proteins. […] At the end of 24 hour incubation, total RNA was isolated using TriZol reagent (Invitrogen). The isolated RNA is then reverse-transcribed using oligo(dT) primer and Mo-MLV reverse transcriptase (Invitrogen) with DNAse I (Ambion) treatment for 30 min. The one-tenth of the produced cDNA was amplified by PCR using Taq DNA polymerase (Invitrogen) and two reporter sequence-specific primers. The PCR products were fluorescently labeled by primer extension with 6-arboxyfluorescein (6-FAM) 5'-labeled reporter sequence-specific primer (2 min at 95 C, 20 s at 68 C and 10 min at 72 C) and these products were digested with 5U of HpaI (New England Biolabs) for 2h at 37 C. The fragments were purified using Qiaquick PCR columns (Qiagen), analyzed on an ABI 3130xL genetic analyzer (Applied Biosystems) with peak positions identified by using a set of X-rhodamine (ROX)-labeled MapMarker1000 molecular weight standards (BioVentures). The raw capillary electrophoresis data was processed using Attagraph software (Attagene).

**Q.** What does the source list for `O=C(c1ccc(OCCN2CCCCC2)cc1)c1c(-c2ccc(O)cc2)sc2cc(O)ccc12`?
**A.** outcome: inactive; AC50: 11.1 µM (active) and 12.6 µM (active) and 7.51 µM (active)

**Q.** Which outcome does the source give for `CCCCCCCCOC(=O)c1ccc(O)cc1` here?
**A.** inactive

**Q.** For `CC1(C)[C@H](C=C(Cl)Cl)[C@H]1C(=O)OCc1cccc(Oc2ccccc2)c1`, which outcome is on record?
**A.** inactive

**Q.** For `CC1=CC(C)C(C=O)C(C)C1` (stereo not given) (tested in a mixture with another compound), which outcome is on record?
**A.** inactive

**Q.** Which outcome does the source give for `C1=COCCC1` here?
**A.** inactive

**Q.** Which outcome does the source give for `C[C@]12CC[C@@H]3c4ccc(O)cc4CC[C@H]3[C@@H]1CC[C@@H]2O` here?
**A.** inactive

**Q.** Which outcome does the source give for `CC(C)Cc1ccccc1` here?
**A.** inactive

**Q.** Which outcome does the source give for `[O-]/[N+](=N\O)c1ccccc1` here?
**A.** inactive

**Q.** With `COc1ccccc1O` as the molecule, how does the outcome read?
**A.** inactive

**Q.** With `O=S1(=O)CC(Cl)(Cl)C(Cl)(Cl)C1` as the molecule, how does the AC50 read?
**A.** 6.17 µM (active)

**Q.** For `CC1(C)CC(=O)CC(C)(C)N1`, which outcome is on record?
**A.** inactive

**Q.** With `CC(C)=CC(=O)O` as the molecule, how does the outcome read?
**A.** inactive

**Q.** Which outcome does the source give for `CC(=O)c1ccc(O)cc1` here?
**A.** inactive

**Q.** For `C=CCOCC(O)CO` (stereo not given), which outcome is on record?
**A.** inactive

**Q.** For `CCCCCCCCOS(=O)(=O)O`, which outcome is on record?
**A.** inactive

**Q.** With `CC(C)N(c1ccccc1)C(C)C` as the molecule, how does the outcome read?
**A.** inactive

**Q.** With `CCCC[N+](C)(CCCC)CCCC` as the molecule, how does the outcome read?
**A.** inactive

**Q.** For `CCCCC(CC)COCCO` (stereo not given), which outcome is on record?
**A.** inactive

**Q.** Which outcome does the source give for `O=S1(=O)CC=CC1` here?
**A.** inactive

**Q.** For `CC(=N[Si](C)(C)C)O[Si](C)(C)C`, which outcome is on record?
**A.** inactive

**Q.** Which outcome does the source give for `CCCOC(=O)CC` here?
**A.** inactive

**Q.** For `C=C(C)C(=O)OCCN(C)C`, which outcome is on record?
**A.** inactive

**Q.** For `FC(F)(F)c1ccc(Cl)c(Cl)c1`, which outcome is on record?
**A.** inactive

**Q.** Which outcome does the source give for `CCNC(=S)NCC` here?
**A.** inactive

**Q.** For `O=C(O)c1ccc(C(=O)O)c(C(=O)O)c1`, which outcome is on record?
**A.** inactive

**Q.** With `CCCc1ccc(N)cc1` as the molecule, how does the outcome read?
**A.** inactive

**Q.** Which outcome does the source give for `O=Cc1ccccc1O` here?
**A.** inactive

**Q.** With `CCCCOCCOCCOCCO` as the molecule, how does the outcome read?
**A.** inactive

**Q.** For `CC12CCC(C1)C(C)(C)C2O` (stereo not given), which outcome is on record?
**A.** inactive

**Q.** For `CCC(CC)CO`, which outcome is on record?
**A.** inactive

**Q.** For `C=CCOC(=O)/C=C\C(=O)OCC=C`, which AC50 is on record?
**A.** 34.3 µM (active)

**Q.** With `C1CCCNCC1` as the molecule, how does the outcome read?
**A.** inactive

**Q.** Which outcome does the source give for `CC(C)(C)C1CCC(O)CC1` (stereo not given) here?
**A.** inactive

**Q.** Which outcome does the source give for `CC(=O)c1ccc(C)cc1` here?
**A.** inactive

**Q.** Which outcome does the source give for `CCCCCCCCCO` here?
**A.** inactive

**Q.** Which outcome does the source give for `CCCCCCC(O)CCOC(C)=O` (stereo not given) here?
**A.** inactive

**Q.** For `O=C1CCC(=O)N1`, which outcome is on record?
**A.** inactive

**Q.** Which AC50 does the source give for `C=CC(O)CCCCC` (stereo not given) here?
**A.** 100 µM (active)

**Q.** With `NC(N)=S` as the molecule, how does the outcome read?
**A.** inactive
